# Data reported in PubChem BioAssay (NCI).
# About 83,000 compounds went through this panel and 20% of them were active in at least one assay; those are over-represented in the sample as a whole.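 For each line, cells grew in 96-well plates with the test compound present at a single concentration for 48 hours.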 Unmarked numbers belong to inactive results. Calls of active or inactive are those of the source. The calls were made as follows: active = growth percent below 10; inactive = the rest.
# System: HOP-62 NSCLC
# Test: NCI-60 one-dose screen, 48 h (100 = growth as untreated, 0 = no growth, -100 = all killed)
# Details: 10 µM unless noted
row,SMILES,growth [%]
1,Oc1[nH]c2ccc(Cl)cc2c1N=Nc1nc(N=Nc2c(O)[nH]c3ccc(Cl)cc23)nc(N2CCOCC2)n1,37.6
2,CCC1=Cc2c(OC)cccc2OC12C=Cc1c(OC)cccc1O2 (stereo not drawn),43.2
3,CCCC/C(=C\c1ccc(O)c(O)c1)C(=O)NC(Cc1ccccc1)C(=O)C(=O)NCCc1ccc(OC)cc1 (stereo not drawn),98.2
4,CC/C(=C(/c1ccc(Cl)cc1)c1ccc(OCCN)cc1)c1ccccc1,116
5,Cc1ccc(S(=O)(=O)c2nc(-c3ccc(F)cc3)oc2S(C)(=O)=O)cc1,99.8

# System: NCI-H460 lung
# Test: as above
# Details: 10 µM unless noted
row,SMILES,growth
1,COc1ccc(C2C(C#N)=C(/N=C/c3ccc(Cl)cc3)Oc3c2sc2c(C)cccc32)cc1 (stereo not drawn),10.1%
2,CN1CC[C@@H]2[C@@]3(C)CC[C@H](O)C(C)(C)[C@@H]3CC[C@@]2(C)[C@]2(C)CC[C@@]3(CO)CCC(C)(C)C[C@@H]3C12 (stereo partly drawn),98.3%
3,Clc1ccc2c(N/N=C/c3c[nH]c4ccccc34)ccnc2c1,-87.2% (active)
4,O=c1c2cc(-c3ccc(F)cc3F)ccc2n(Nc2ccccc2)c(=O)n1-c1cccc(C(F)(F)F)c1,9.35% (active)
5,NC1[C@H]2CN(c3cnc(C(=O)Nc4cc(F)cc5cccnc45)cn3)C[C@@H]12 (stereo partly drawn),92.1%
6,CCOC(=O)c1cccc(NC2=C(Cl)C(=O)c3nc(C)ccc3C2=O)c1,100%
7,O=C(CSc1nnc(-c2cccs2)n1-c1ccccc1)Nc1ccccc1,81.8%
8,CCc1cc2c(cc1Cl)nc1c(=O)[nH]c(=O)nc-1n2CCOCC(C)C,49.3%
